Hits are enriched below; roughly 3.5% of the tested compounds scored in any of these assays.
Pf apPOL inh – Pf-apPOL DNA polymerase inhibition; Recombinant Pf-apPOL, molecular beacon fluorescence, 1.5 h; inhibition, % at 10 µM; 210,000 tested, 0.25% active
mHTT CaM bind – mHTT-calmodulin interaction abrogation | AlphaScreen His-mHTT/GST-CaM binding, luminescence | inhibition, % at 15 µM | 190,000 tested, 3.6% active;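 also: 0% = both proteins with DMSO and 100% = one protein alone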
An asterisk follows results filed as active; . = no result given; ! = repeats disagree. Rule as the data show it: active = inhibition above about 50%; inactive = the rest.

SMILES	Pf apPOL inh	mHTT CaM bind
CCn1c(C2CCN(S(=O)(=O)c3ccc4c(c3)CCCC4)C2)nc2ccncc21 (configuration not stated)	11	93*
COCCCNC(=O)N1CC(c2nc(C)no2)C2(CCOCC2)C1 (configuration not stated)	-1	0
CCn1ccc(C(=O)N2CCc3c(c(-c4nnc(SC)n4CC)nn3C)C2)n1	-2	1
CCNC(=O)C1Cc2ccc(OC)cc2N2CCN(c3ccc(OC)cc3)CC12 (configuration not stated)	-3	17
O=C(NCc1ccccc1)N1CCCC1c1ccc(F)cc1 (configuration not stated)	-4	-5
CN(C)c1ccc(CNc2ccc3c(c2)ncn3C(C)(C)C)cc1	-4	78*
CCCCC(=O)NC(c1ccc(C)cc1)c1ccc2cccnc2c1O (configuration not stated)	1	100*
COc1cccc(C2CC(c3cccc(C)c3)=NN2C(=O)CN2CCCCC2)c1 (configuration not stated)	-4	55*
O=C1C(=Cc2ccco2)Oc2cc(OC(=O)C3CCCCC3)ccc21	5	5
Cc1ccc(S(=O)(=O)Nc2nc(-c3ccccc3)c(-c3ccccc3)o2)cc1	-6	50*
CC(C)c1n[nH]c(C2CCCN2C(=O)NCc2cccc(F)c2)n1 (configuration not stated)	3	-8
CCOCCCNC(=O)C1CCCN(c2nccnc2Sc2ccccc2)C1 (configuration not stated)	-2	5
COc1ccc(-c2c3c(=O)n(C)c(=O)n(C)c3cn2Cc2ccc(Cl)cc2)cc1	10	76*
O=C(NCCC1CCN(C(=O)c2ccc(F)cc2)CC1)c1cc(-c2ccc(F)cc2)on1	-1	8
CC(C)Sc1cccc(-c2nnc(NC(=O)c3cc(-c4ccco4)on3)o2)c1	-48	37
O=C(c1ccccc1)N1CCCC2(CC(c3cccc(Cl)c3)=CO2)C1 (configuration not stated)	-5	96*
CN1CCN(c2nc(-c3ccccc3)ncc2C(=O)N2CCCCC2)CC1	-2	6
O=C1OC(c2ccccc2)(c2ccccc2)c2ccccc21	1	.
Cc1ccc(-c2ccc(C=O)o2)c(Br)c1	-7	-8
CCCC(=O)c1cc2c(cc1[N+](=O)[O-])OCCO2	-5	1
O=C(c1ccoc1)N1CCCC2(C1)Nc1ccccc1NC2=NC1CCCC1 (configuration not stated)	4	69*
CCN(CC)c1ccc(-c2nc(-c3cccc(F)c3)no2)cn1	0	-8
Cc1sc(C(=O)N2CCCC2)c2ncnc(NCc3ccc(F)c(Cl)c3)c12	4	100*
O=C(CCC(=O)N1CC2CCCN2c2ccccc21)NCc1ccc2c(c1)OCO2 (configuration not stated)	-2	10
COc1ccc(C2=COC3(CCCN(C(=O)c4ccccc4)C3)C2)cc1 (configuration not stated)	-4	65*
SMILES	Pf apPOL inh	mHTT CaM bind
CCCOc1ccc(C(=O)Nc2ccccc2[N+](=O)[O-])cc1	-9	29
O=C(NC(c1ccc(Cl)cc1)c1ccc2cccnc2c1O)c1ccccc1 (configuration not stated)	-2	100*
CC(=O)NC(c1ccco1)c1ccc2cccnc2c1O (configuration not stated)	-2	100*
C/C(=C\c1ccccc1)CN1CCC(C(=O)N2CCOCC2)CC1	-8	4
COc1ccc(NC(=O)C2CCCN(c3nccc4sc(C)cc34)C2)cc1OC (configuration not stated)	-4	71*
OCCN1CCN(C(c2cccs2)c2ccc3cccnc3c2O)CC1 (configuration not stated)	96*	100*
COc1ccc(N=C2SC(C(=O)Nc3cccc(Cl)c3)CC(=O)N2C)cc1 (configuration not stated)	0	13
O=C(NCC#CCN1CCc2ccccc2C1)c1c(F)cccc1Cl	5	22
N#Cc1cnc2ccc(F)cc2c1N1CCC(C(=O)NCc2ccccc2F)CC1	2	-5
COCCN=C1Nc2ccccc2NC12CCCN(C(=O)Cc1cccc(OC)c1)C2 (configuration not stated)	-3	39
O=C(CN1C(=O)C(c2ccc(F)cc2)=NC12CCCCC2)Nc1ccc(Cl)cc1	-10	77*
CCSc1nnc(NC(=O)Cc2ccc(Cl)cc2)s1	-1	-4
CC(C)n1cc(C(=O)NCc2ccccc2Cl)c2n[nH]c(=O)c-2c1	-5	43
COC(=O)c1cccc(C(=O)N2CCN(c3cc(Cl)ccc3C)CC2)n1	-2	97*
C=CCOc1ccc(C=Nc2ccc(OC)cc2)c(O)c1	-2	0
Cc1oc(C2CCN(C(=O)c3ccsc3)CC2)nc1C(=O)N(C)C	-6	-2
CCc1ccccc1NC(=O)CN1CCC(c2nc(-c3cccs3)no2)CC1	-6	10
CC(CCC(=O)N=Nc1c(O)[nH]c2ccc(Br)cc12)C1CCC2C3C(O)CC4CC(O)CCC4(C)C3CCC12C (configuration not stated)	-5	63*
Cc1nc(SCc2ccccc2)nc(O)c1Cc1ccccc1	1	5
Cc1cc(Nc2ccc(Cl)cc2)n2nccc2n1	-4	64*
COc1ccc(-c2n[nH]c(C)c2Oc2ccccc2)c(O)c1OC	-7	48
O=C(NC(Nc1ccccc1)C(Cl)(Cl)Cl)c1ccc([N+](=O)[O-])cc1 (configuration not stated)	0	31
COc1cc(NCc2cc(I)c(O)c(OC)c2)cc(OC)c1	-3	89*
CCc1c(C)c(C#N)c2nc3ccccc3n2c1NCCOC	0	-3
Cc1ccc(CC(=O)N2CCC(c3cnn(-c4cccc(F)c4)c3)CC2)cc1	-8	3
SMILES	Pf apPOL inh	mHTT CaM bind
Cc1ccc(C(C)CCN2CCCC(C)C2)o1 (configuration not stated)	0	2
CCC1CN(C(=O)NCc2ccc(F)cc2)c2ccccc2O1 (configuration not stated)	-2	-18
O=c1nc(/C=C/c2ccc(-c3ccc(Br)cc3)o2)cc(C(F)(F)F)[nH]1	-4	99*
O=C(O)c1nccnc1C(=O)Nc1cc(Cl)ccc1Cl	3	0
O=C(NCCCc1ccccc1)C1CCN(c2cn[nH]c(=O)c2)CC1	-3	-6
Cc1cc(C(=O)N2CCC3(CC2)OCCO3)c2ccccc2n1	-8	-6
COc1cccc(NC(=O)N2CCc3c(c(COCc4ccc(Cl)cc4)nn3C)C2)c1	-4	35
Cc1nc(Nc2ccc(Br)cc2C)c2cc(C)sc2n1	-5	-18
Cc1ccc(/C=C2/C(=N)N3C(SCC(C)C)=NSC3=NC2=O)o1	-17	-3
CCOc1cccc2cc(C(N)=O)c(=Nc3ccc(OC)cc3)oc12	3	6
Cc1ccccc1-n1nc2c(c1NC(=O)C13CC4CC(CC(C4)C1)C3)CS(=O)(=O)C2	78*	11
Oc1cc2c(cc1C(c1ccc3c(c1)OCO3)N1CCOCC1)OCO2 (configuration not stated)	.	94*
OC[C@@H]1[C@@H](c2ccc(Cl)cc2)C(c2ccc(F)cc2)=NN1c1ccccc1	-4	72*
